Source: PubChem (National Center for Advancing Translational Sciences (NCATS))
GPT2 inhibitor = Primary qHTS assay for inhibitors of Glutamate pyruvate transaminase 2 (GPT2) | Alanine aminotransferase 2 (Homo sapiens), Q8TD30 | Recombinant GPT2, coupled pyruvate oxidase/HRP Amplex Red fluorescence | Potency, µM (titrated, usually from 57.7 µM), for the others: at the top dose activity change, negative = inhibition, hits mostly inhibitors | 100,000 compounds, 0.25% hits | AID 1671188, 2021; also: % is scaled to controls: 0 for no effect and ±100 for the full control effect; nearly all actives have a fitted effect of over 60% in size
Target sequence (Q8TD30 whole entry, looked up): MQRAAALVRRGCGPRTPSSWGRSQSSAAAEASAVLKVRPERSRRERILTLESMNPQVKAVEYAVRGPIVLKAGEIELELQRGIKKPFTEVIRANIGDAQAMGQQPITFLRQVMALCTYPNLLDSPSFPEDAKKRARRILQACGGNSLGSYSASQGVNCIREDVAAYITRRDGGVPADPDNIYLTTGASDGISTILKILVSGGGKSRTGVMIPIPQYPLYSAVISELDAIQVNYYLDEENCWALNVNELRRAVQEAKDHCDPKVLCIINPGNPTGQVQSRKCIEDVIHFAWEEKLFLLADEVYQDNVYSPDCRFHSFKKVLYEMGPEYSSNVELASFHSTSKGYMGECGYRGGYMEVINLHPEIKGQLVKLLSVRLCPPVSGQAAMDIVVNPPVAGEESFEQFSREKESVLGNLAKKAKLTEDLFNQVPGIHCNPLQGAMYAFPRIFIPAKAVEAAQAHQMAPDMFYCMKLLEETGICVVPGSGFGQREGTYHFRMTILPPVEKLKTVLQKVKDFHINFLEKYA
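Fluorescence read-out: pyruvate from GPT2 turnover coupled to pyruvate oxidase, HRP and Amplex Red (0.2mM ThPP, 0.2U/mL PO and HRP, 50uM Amplex final). Substrates 250uM a-KG, 2mM L-alanine; enzyme 10ng/uL; 30 min RT.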
Luciferase inh = Firefly luciferase inhibition profiling of diverse chemical library using quantitative high-throughput screening. Luciferin 4-monooxygenase (Photinus pyralis), P08659. 76,000 compounds, 2.5% hits. Potency, µM (doses to about 115 µM), actives largely listed as inhibitors. purified P. pyralis luciferase, luminescence, biochemical. AID 1347043, 2019; also: % is scaled to controls: 0 for no effect and ±100 for the full control effect; nearly all actives have a fitted effect of over 65% in size
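Purified 10nM P. pyralis luciferase with 10uM D-luciferin and 10uM ATP in 50mM Tris acetate pH 7.5, 10mM Mg acetate, 0.01% Tween-20, 0.05% BSA. qHTS titration; luminescence read by CCD imager.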
hNpr1 antagonist = Natriuretic polypeptide receptor (hNpr1) antagonism - Primary qHTS; Atrial natriuretic peptide receptor 1 (Homo sapiens), P16066; HEK293 hNpr1 GloSensor cGMP, ANP-stimulated luminescence; Potency, µM (series often up to 46.3 µM), without a hit: at the top dose activity change, negative = inhibition, hits mostly inhibitors; 76,000 compounds, 1.6% hits; AID 1347048, 2019; calls by dose curve; also: % is scaled to controls: 0 for no effect and ±100 for the full control effect; nearly all actives have a fitted effect of over 60% in size
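HEK293 cells stably expressing human Npr1 and cGMP GloSensor pGS-40F, loaded 2 h with 2% GloSensor reagent, given compound 30 min at room temperature. Luminescence read before and 20 min after 0.1 nM hNppA.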
3T3 cytotox = Cytotoxic Profiling in NIH 3T3 Cell Line of Diverse Libraries Using Quantitative High-Throughput Screening. NIH 3T3 viability, CellTiter-Glo ATP luminescence, 48-72 h. Potency, µM (top dose mostly 96.7 µM), for inactives: at the highest dose activity change, negative = cytotoxicity, most hits filed as inhibitors. 94,000 compounds, 4.3% hits. AID 1345082, 2018; also: % is scaled to controls: 0 for no effect and ±100 for the full control effect; nearly all actives have a fitted effect of over 55% in size
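First NIH 3T3 cells are plated at 400 cells/well; next compound is pinned in; then plates incubate 48 or 72 hr at 37 °C; finally CellTiter-Glo is added and luminescence read after 10 min.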
HEK293 tox = Cytotoxic Profiling in HEK 293 Cell Line of Diverse Libraries Using Quantitative High-Throughput Screening; HEK 293 viability, ATP luminescence (CellTiter-Glo), 48-72 h; Potency, µM (top dose mostly 115 µM), for inactives: top-dose activity change, negative = cytotoxicity, usual class: inhibitors; 94,000 compounds, 6.6% hits; AID 1345083, 2018; also: % is scaled to controls: 0 for no effect and ±100 for the full control effect; nearly all actives have a fitted effect of over 60% in size
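CellTiter-Glo luminescence (cellular ATP) was read after 48 or 72 hr of compound exposure at 37 degree Celsius. Cells were HEK 293 plated at 250 cells/well.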
Npr1 antag conf = Natriuretic polypeptide receptor (hNpr1) antagonism - Confirmation | shares compounds with hNpr1 antagonist | HEK293 hNpr1 cGMP GloSensor luminescence, ANP-stimulated | Potency, µM (titrated, usually from 57.6 µM), without a hit: top-dose activity change, negative = inhibition, hits mostly inhibitors | 1,400 compounds, 76% hits; calls by dose curve; also: nearly all actives have a fitted effect of over 70% in size
NPR2 antag = Natriuretic polypeptide receptor (hNpr2) antagonism - Subtype selectivity assay | HEK293 hNpr2 GloSensor cGMP luminescence, CNP-stimulated | shares compounds with hNpr1 antagonist | 1,400 compounds, 67% hits | AID 1347046, 2019 | Potency, µM (highest dose often 57.6 µM), without a hit: at the highest dose activity change, negative = inhibition, usual class: inhibitors; calls by dose curve; also: nearly all actives have a fitted effect of over 70% in size
FLuc counter = Natriuretic polypeptide receptor (hNpr1) antagonism - Confirmation firefly luciferase (FLuc) inhibition counterscreen | purified FLuc enzyme, luminescence, Km substrate | AID 1347047, 2019 | 1,400 compounds, 0.7% hits | shares compounds with hNpr1 antagonist | Potency, µM (highest dose often 57.6 µM), for the others: at the top dose activity change, negative = inhibition, usual class: inhibitors; also: 0% is about no effect
GloSensor cGMP = Natriuretic polypeptide receptor (hNpr1) antagonism - Counterscreen GloSensor control cell line; shares compounds with hNpr1 antagonist; Potency, µM (series often up to 57.6 µM), for inactives: at the highest dose activity change, negative = inhibition, usual class: inhibitors; HEK293 GloSensor cGMP, SNP-stimulated, luminescence; AID 1347051, 2019; 1,400 compounds, 69% hits; calls by dose curve; also: % is scaled to controls: 0 for no effect and ±100 for the full control effect; nearly all actives have a fitted effect of over 70% in size
The depositor's hits bear a star; i = inactive; ? = inconclusive; / = no result shown; [ ] = remark or other dose. Most compounds without a hit are left out; they make up all but 10% or so of the library. Unless noted, calls follow the shape of the dose curve; as a rule, active = well fitted curve in the direction sought with a large enough effect; inconclusive = small, poorly fitted or top-dose-only effect, or another doubt; inactive = no such curve, though single readings can be large; an effect the other way counts as inactive or inconclusive. Potency is read from the fitted curve at half-maximal effect.

SMILES	GPT2 inhibitor	Luciferase inh	hNpr1 antagonist	3T3 cytotox	HEK293 tox	Npr1 antag conf	NPR2 antag	FLuc counter	GloSensor cGMP
COc1ccc(CCC(=O)N2CCC(Cc3nc(-c4ccc(OC)cc4)no3)CC2)cc1	i	i	11.2µM*	?	?	17.2µM*	17.2µM*	-0.4%	12.2µM*
CN(Cc1ccccc1)C1CCOc2ccccc21 (stereo unspecified)	-0.3%[88.5 µM]	i	24.5%[70.6 µM]	1.6%[138 µM]	-22.6%[172 µM]	/	/	/	/
O=C1c2c(nc(COc3ccc4c(c3)OCO4)n2Cc2ccccc2)NCCN1CC1CCOCC1	i	i	-0.7%	-26.9%	?	/	/	/	/
Cc1ccccc1C(=O)N1CCCN(c2cc(-c3ccccc3)[nH]n2)CC1	?	i	0.0%	-14.1%	?	/	/	/	/
COc1ccc(C(=O)N2CCC3(CC2)N=C(c2cccc(Br)c2)NO3)cc1F	i	i	?	?	?	?	?	6.3%	27.3µM*
O=C(c1ccc(F)cc1)N1CCCC(C(=O)N2CCC(N3CCCC3=O)CC2)C1 (stereo unspecified)	-18.6%	/	/	-2.4%	i	/	/	/	/
COc1cccc(-c2noc(CC3CCN(C(=O)c4ccc(OC)c(OC)c4)CC3)n2)c1	1.0%	i	11.2µM*	?	?	9.68µM*	12.2µM*	1.1%	10.9µM*
COc1ccc(C(=O)N2CCCN(c3cc(-c4ccc(Cl)cc4)[nH]n3)CC2)cc1F	?	i	?	25.1µM*	?	24.3µM*	21.7µM*	2.8%	24.3µM*
O=C(NC1CC1)c1nc2sccn2c1-c1ccccc1	i	/	/	-6.4%[138 µM]	1.1%[172 µM]	/	/	/	/
COc1ccccc1-c1cccc(CN2CCCC(C(=O)NCc3cccs3)C2)c1 (stereo unspecified)	-7.4%	/	/	?	?	/	/	/	/
FC(F)(F)c1ccc(N2C3CCC2CN(Cc2ccccc2)C3)cc1	-9.1%	/	/	?	?	/	/	/	/
COCCNC(=O)c1ccc(CC2CCN(C(=O)CCc3ccc(OC)cc3)CC2)cc1	i	i	-16.8%	-28.5%	?	/	/	/	/
CN1CCN(c2ncc(-c3cc(Cl)cc(Cl)c3Cl)c(N)n2)CC1	-27.4%	/	/	/	/	/	/	/	/
